# Rango dissoc inh: inhibitors of RanGTP-induced Rango-importin beta complex dissociation | O95149+P62826 | Biochemical FRET Rango-importin beta, RanGTP-induced dissociation | Potency, µM (titrated, usually from 46.1 µM) | 340,000 compounds, 0.071% hits; calls by dose curve; also: nearly all actives have a fitted effect of over 45% in size
#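 Compounds sat 5 min at room temperature with 0.1 uM Rango biosensor plus 0.25 uM importin beta, then FRET pre-read. RanGTP-RCC1 (0.6 uM Ran, 2mM GTP, 0.2 uM RCC1) added for 45 min, and the CFP/YFP post-read measured blocked complex dissociation.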
# ALOX12 inh: inhibitors of human 12S-lipoxygenase ALOX12; purified 12hLO, xylenol orange hydroperoxide absorbance; Potency, µM (top dose mostly 108 µM), most hits filed as inhibitors; 580,000 compounds, 1.1% hits
#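 Hydroperoxide product was detected by ferrous iron/xylenol orange as the 573 to 405 nm absorbance ratio. Arachidonic acid at 40 uM (final) was turned over for 30 min at room temperature by 150 nM human 12hLO, pH 7.0 Hepes buffer, after 15 min compound preincubation.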
# ClpP mod: qHTS Assay for Activators of ClpP; purified B. subtilis ClpP, FRET peptide cleavage, 20 min; AID 651965, 2013; 340,000 compounds, 1.9% hits; Potency, µM (doses to about 57.5 µM); active = well fitted falling curve with a large enough effect; inconclusive = small, poorly fitted or top-dose-only effect; inactive = no such curve, though single readings can be large or run the other way; also: the source files actives as falling curves though it sought activators and does not explain the sign; nearly all actives have a fitted effect of over 65% in size
#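 FRET quenching reversal measured ClpP activation: 10 microg/mL B. subtilis ClpP at pH 8 with the FRET-FV decapeptide, read at 430 nm after 320 nm excitation. The 20-min minus 0-min signal was scaled between DMSO/no-enzyme wells and ADEP (5.8 microM final).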
# TSG101-PTAP inh: blocks PTAP/TSG101 interaction to inhibit HIV-1 budding | Fluorescence polarization, FITC-PTAP peptide / Tsg101 binding | Potency, µM (highest dose often 115 µM), hits mostly inhibitors | 340,000 tested, under 10 active; active = well fitted inhibition curve with a large enough effect in the main read-out, with a control signal flat, not every such curve was filed as active; inconclusive = small, poorly fitted or top-dose-only effect, or effect the other way, or a change in a side signal; inactive = no such curve, though single readings can be large or run the other way
#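 FP read-out: FITC-PTAP peptide, 50 nM final, binding Tsg101 binding domain, 10 uM final; 20 min, r.t.; 10 mM HEPES pH 7.5, 0.15 M NaCl, 0.01% Tween 20, 3 mM EDTA, 0.1 mM TCEP.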
# Rango-impB inh: prevents formation of the Rango-importin beta complex. Q14974. Rango CFP/YFP FRET sensor + importin beta, 45 min. Potency, µM (doses to about 92.2 µM). 340,000 compounds, 0.031% hits; calls by dose curve; also: nearly all actives have a fitted effect of over 15% in size
#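 FRET biosensor (snurportin 1 IBB flanked by EYFP and cerulean), 50 nM, with compound 5 min, then 0.125 microM importin beta in PBS, 1 mM DTT, 0.02% Tween-20, 0.1% BSA. CFP/YFP ratio read after 45 min at room temperature; pre-read flags interference.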
# TDP1 inh: inhibitors of human tyrosyl-DNA phosphodiesterase TDP1. 350,000 compounds, 0.28% hits. Potency, µM (top dose mostly 130 µM), most hits filed as inhibitors. Q9NUW8. recombinant TDP1, AlphaScreen DNA substrate cleavage. AID 485290; also: nearly all actives have a fitted effect of over 40% in size
# Target sequence (Q9NUW8 whole entry, looked up): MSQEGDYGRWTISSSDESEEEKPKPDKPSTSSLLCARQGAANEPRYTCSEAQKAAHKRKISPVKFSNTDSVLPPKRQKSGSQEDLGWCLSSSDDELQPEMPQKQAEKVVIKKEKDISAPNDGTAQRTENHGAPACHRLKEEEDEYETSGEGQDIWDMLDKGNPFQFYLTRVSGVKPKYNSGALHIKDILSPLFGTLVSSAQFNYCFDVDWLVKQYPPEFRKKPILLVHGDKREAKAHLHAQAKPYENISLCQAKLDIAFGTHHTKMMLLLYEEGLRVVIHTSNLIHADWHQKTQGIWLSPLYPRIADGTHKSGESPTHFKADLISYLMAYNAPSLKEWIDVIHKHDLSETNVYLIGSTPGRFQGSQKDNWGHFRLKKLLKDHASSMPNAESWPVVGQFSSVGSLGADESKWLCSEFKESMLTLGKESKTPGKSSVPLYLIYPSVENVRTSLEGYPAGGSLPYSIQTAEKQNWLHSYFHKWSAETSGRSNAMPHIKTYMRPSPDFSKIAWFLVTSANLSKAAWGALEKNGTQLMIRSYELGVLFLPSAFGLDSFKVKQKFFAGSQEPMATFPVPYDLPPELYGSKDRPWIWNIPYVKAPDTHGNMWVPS
#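 Here, a 5' biotin and 3' phosphotyrosine-FITC DNA oligonucleotide reports Tdp1 activity: intact substrate bridges AlphaScreen beads, while cleavage leaves a 3' phosphate and drops signal. All incubations at room temperature.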
# Numbers stand for hits; – = inactive; ? = inconclusive; · = no result shown; ! = not active in a repeat; [ ] = another dose, or the depositor's remark. Compounds with a hit are over-represented: about 2.4% of the library has one in this group of screens. Unless noted, calls follow the shape of the dose curve; as a rule, active = well fitted curve in the direction sought with a large enough effect; inconclusive = small, poorly fitted or top-dose-only effect, or another doubt; inactive = no such curve, though single readings can be large; an effect the other way counts as inactive or inconclusive.
SMILES,Rango dissoc inh,ALOX12 inh,ClpP mod,TSG101-PTAP inh,Rango-impB inh,TDP1 inh
O=C(Cn1ncn2c(cc3ccccc32)c1=O)NCCC1=CCCCC1,–,–,22µM,–,–,–
O=C(Cc1cccc(F)c1)NCc1nnc2ccc(-c3ccc(Cl)cc3)nn12,·,–,·,·,·,·
COc1ccc(OC)c(-c2csc(NC(=O)C3=COCCO3)n2)c1,–,–,32µM,–,–,–
COc1ccc(-c2cc(C(F)(F)F)nc(-n3nc(C(F)(F)F)cc3C)n2)cc1,·,–,–,·,·,–
O=C(Sc1ccccc1)c1ccccc1,·,–,·,·,·,·
Cc1onc(-c2ccccc2)c1C(=O)n1nnc2ccccc21,–,–,28µM,–,–,–
Cc1ncc(CO)c(/C=N/NC(=S)Nc2ccc(F)cc2)c1O,?,40µM,–,–,?,–
CCOC(=O)c1nn(-c2ccccc2)c2nc(-c3ccc(OC)cc3)c(C#N)c(=O)n12,–,–,–,–,–,–
CCOC(=O)CSC1=Nc2ccccc2C2=NC(CC(=O)NCc3ccccc3)C(=O)N12 (stereo unspecified),–,10µM,?,–,–,–
O=C(CCC1CCCC1)N1CCN(C(=O)c2cc3ccccc3oc2=O)CC1,·,–,·,·,·,·
O=C1CC2(CCN(c3cncc(C(=O)N4CCCCC4)n3)C2)C(=O)N1 (stereo unspecified),·,–,·,·,·,·
CC12C=C(/C=C/C=C/c3ccco3)C(C)(C1)C(/C=C/c1ccco1)CC2=O (stereo unspecified),·,·,·,·,·,2µM
COc1ccc(CC(=O)N2CCN(c3ccccn3)CC2)cc1OC,–,–,22.4µM,–,–,–
CCc1ccc(NC(=S)/N=C(\N)Nc2nc(C)c3cc(CC)ccc3n2)cc1,–,35.5µM,·,–,–,–
CS(=O)(=O)Cc1ccc(CNCc2ccccc2Cl)cc1,·,–,·,·,·,·
COc1ccccc1OCCNC(=O)C1CCN(c2cc(C(F)(F)F)ncn2)CC1,·,–,·,·,·,·
CCOC(=O)C1CCN(C(=O)Cn2c(-c3cccs3)cc3cc(Cl)ccc32)CC1,·,–,35µM,·,·,–
Cc1nc2ccc(NC(=O)Cc3ccccc3F)cc2s1,–,–,·,–,–,–
CN1/C(=C\C(=S)Nc2ccccc2)C(C)(C)c2ccccc21,–,–,·,–,–,–
COc1ccc(C(=O)N2CCC(N3C(=O)C(OC)C34CCOCC4)CC2)cc1F (stereo unspecified),·,–,·,·,·,·
COc1cccc(CC(=O)N2CCC3(CC2)NC(=O)N(c2cccc(F)c2)N3)c1,·,5.01µM,·,·,·,·
Brc1ccc(-c2nnc(-c3cccc(Br)c3)o2)cc1,–,–,–,–,–,–
COc1ccc(OCc2cc(C(=O)NCCN3CCCC(O)C3)no2)c(Cl)c1 (stereo unspecified),–,–,–,–,–,–
CC[C@]12c3[nH]c4ccc(OC)cc4c3CCN1C(=O)C(CC(=O)NCC13CC4CC(CC(C4)C1)C3)C[C@@H]2C(=O)N1CCN(C(=O)C2CC2)CC1 (stereo partly specified),–,–,–,–,–,–
Cc1ccc(S(=O)(=O)Nc2ccccc2O)cc1,·,–,–,·,·,·
SMILES,Rango dissoc inh,ALOX12 inh,ClpP mod,TSG101-PTAP inh,Rango-impB inh,TDP1 inh
Cc1ccc(S(=O)(=O)Nc2ccc(Nc3ccccc3)cc2)cc1,–,18µM,·,–,–,·
CC(=O)Oc1ccc(C(=O)Nc2ccc3c(c2)C(=O)N(CCC(=O)O)C3=O)cc1,–,–,28.2µM,–,–,–
CCOC(=O)c1nn(-c2ccccc2C)c2nc(-c3ccc(C)cc3)c(C#N)c(=O)n12,–,–,35µM,–,–,–
S=c1[nH]cc2cnccn12,·,8.91µM,–,·,·,·
CCOC(=O)C1=C(CN2CCN(c3ccccn3)CC2)NC(=O)NC1c1ccc(OCC)cc1 (stereo unspecified),·,–,·,·,·,·
O=S(=O)(Cc1ccccc1)C1CCCCC1O (stereo unspecified),–,–,14µM,–,–,·
CCCN1CCN(CCCNC(=O)Cn2c(-c3cccs3)cc3cc(Cl)ccc32)CC1,·,–,31.6µM,·,·,–
COC(=O)c1ccc(NC(=O)c2ccc3c(c2)C(=O)N(Cc2cccnc2)C3=O)cc1,–,–,–,–,–,–
Cc1ccc2c(c1)c1c3n2CC(=C2C(=O)OC(C)(C)OC2=O)NC3CCC1 (stereo unspecified),?,11µM,–,–,?,–
C=CCNC(=S)Nc1cccc(Cl)c1,·,–,·,·,·,·
